Assay results: PubChem BioAssay AID1209 (Sanford-Burnham Center for Chemical Genomics, 2008)
About 810 (0.43%) of roughly 190,000 compounds were called active. No stated cut-off is given here; in the data, active means inhibition above about 50%; inactive means the rest. Only a selection was taken, and actives are over-represented in it overall.

target: Mannose-6-phosphate isomerase (Homo sapiens) (UniProt P34949); assay: MPI enzyme activity inhibition – biochemical, fluorescence intensity, coupled assay, primary screen (AID 1209); details: purified PMI enzyme, at 20 µM, hits give high values;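 further: plate controls were DMSO vehicle for no effect and wells lacking substrate for full effect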
Sequence (P34949 whole entry, looked up): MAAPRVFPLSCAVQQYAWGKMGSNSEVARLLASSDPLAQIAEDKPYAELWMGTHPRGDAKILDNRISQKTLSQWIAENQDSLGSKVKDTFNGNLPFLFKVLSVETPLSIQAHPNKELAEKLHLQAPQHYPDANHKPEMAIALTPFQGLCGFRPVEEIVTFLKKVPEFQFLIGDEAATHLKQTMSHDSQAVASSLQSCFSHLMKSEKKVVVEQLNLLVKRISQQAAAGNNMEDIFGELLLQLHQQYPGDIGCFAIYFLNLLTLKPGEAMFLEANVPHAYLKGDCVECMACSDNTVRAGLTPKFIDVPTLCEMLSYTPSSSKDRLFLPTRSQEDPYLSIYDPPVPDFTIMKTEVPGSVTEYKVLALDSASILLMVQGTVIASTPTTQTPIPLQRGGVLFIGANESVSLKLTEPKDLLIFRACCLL

inhibition, inactive:
Cc1oc2cc(O)ccc2c(=O)c1-c1cnn(-c2ccccc2)c1 -5.2%, O=C(NCCN1CCCC1)c1ccc(Cn2c(=S)[nH]c3ccc(Br)cc3c2=O)cc1 -24.9%, Cc1cc(N=Cc2c(O)ccc3ccccc23)no1 43.9%, Cc1ccc(N2CCN(CC(=O)Nc3c(C(=O)C4CC4)oc4ccccc34)CC2)cc1 -11.1%, CCC(c1nnnn1Cc1cccs1)N1CCN(C2CCCC2)CC1 (configuration not stated) 0%, C/C=C(\C)C(=O)NCCN1C2=NC[C@H](C(C)C)N2C[C@H]1Cc1ccc(O)cc1 1.5%, Cc1ccc(OC(=O)C(F)(F)F)c2c1NCCC2 16.6%, CCOC(=O)C(=O)Nc1sc(C(=O)N2CCOCC2)c(C)c1C#N 2.7%, Cc1c(Br)cc(C(=O)OC2CCN(C)CC2)c(C)c1C -1.2%, COc1cc(C(=O)OCC(=O)N(C)C)cc(NC(=O)c2ccco2)c1OC 5.7%, Cc1ccc2c(c1)cc(CN(Cc1ccco1)C(=O)COc1ccccc1)c1nnnn12 -0.9%, O=C(NC1CCCC1)c1ccc(CS(=O)(=O)c2ccc(Br)cc2)o1 -7%, Clc1ss/c(=N\c2ccccn2)c1Cl -30.7%, COc1cc(-c2nnc(SCc3cc(=O)oc4cc(C)ccc34)o2)cc(OC)c1OC 12.5%, CCOC(=O)c1sc(=S)n(-c2ccccc2OC)c1N 21.8%, CCc1ccc(Nc2cc(C)nc3nc(C)nn23)cc1 -5.4%, C[C@H]1CN=C2N(CCNC(=O)CCC3CCCCC3)[C@H](Cc3ccc(O)cc3)CN21 2.5%, COc1ccccc1NS(=O)(=O)c1ccc2oc(SCc3ccc(C#N)cc3)nc2c1 23.3%, CCOC(=O)c1sc(NC(=O)/C=C/c2ccccc2)nc1C -6.9%, COc1cc2c(cc1OC)C1(Nc3c-2c(Cc2ccccc2)nn3-c2ccccc2)C(=O)Nc2ccccc21 (configuration not stated) 9.3%, CSc1ccccc1NC(=O)CN(C)Cc1ccc(Br)cc1 16%, Oc1c(C(c2ccccc2Cl)N2CCCC2)ccc2cccnc12 (configuration not stated) 32.1%, CCc1ccc(C(=O)COC(=O)c2n[nH]c3ccccc23)cc1 -0.2%, CC(C(=O)Nc1ccccc1C(=O)O)n1c(C(F)(F)F)nc2ccccc21 (configuration not stated) 1.2%, CN1CCc2cc3c(c4c2[C@H]1[C@H](O)c1ccccc1-4)OCO3 15.6%, Cc1ccc(S(=O)(=O)N2CCCCC2)cc1NC(=O)Nc1ccc(Cl)cc1Cl 13.8%, Cc1cc(O)c2c(c1)C(O)(C1OC(CO)C(O)C(O)C1O)c1cccc(O)c1C2=O (configuration not stated) 2%, O=C(CCCOc1ccccc1)N1CCN(c2ccccn2)CC1 0.9%, Cc1cccc(NCc2ccccc2O)c1C 29%, Cc1cc(/C=N\NC(=O)COc2cccc3cccnc23)c(C)n1-c1ccccc1 1.7%, O=C(C(=O)N1CCN(c2ccc(F)cc2)CC1)N1CCCCC1 9.4%, CCOC(=O)C1(Cc2ccc(OC)cc2)CCN(C(=O)CCc2cccnc2)CC1 7.6%, CCCCn1c(-c2sccc2C)n[nH]c1=S 8.1%, CCC(C)(C)NC(=O)C(OC(=O)c1ccco1)c1ccccc1OC (configuration not stated) 14.2%, CN(C)S(=O)(=O)N1CCC(CO)(Cc2cccc(C(F)(F)F)c2)CC1 3%, O=C(/C=C/c1ccc(N2CCCCC2)c([N+](=O)[O-])c1)c1ccc(S(=O)(=O)N2CCCC2)cc1 0%, CCOC(=O)N1CCN(C(=O)Cn2ccc3c(OC)cccc3c2=O)CC1 3.2%, CC1=CC(C)(C)Nc2ccc(OC(=O)CN3C(=O)CCC3=O)cc21 22%, Cc1cc(C(=O)O)c(S(C)(=O)=O)s1 -0.9%, CO[C@H]1C=CO[C@@]2(C)Oc3c(C)c(O)c4c(O)c(c(C=NN5CCN(C)CC5)c(O)c4c3C2=O)NC(=O)C(C)=CC=C[C@H](C)[C@H](O)[C@@H](C)[C@@H](O)[C@@H](C)[C@H](OC(C)=O)[C@@H]1C 7%, COc1cc2c(cc1/C=C/C(=O)O)OC(C)C2 (configuration not stated) 9.4%, CCOc1ccc(Cn2nnc(C(=O)Nc3cc(C)cc(C)c3)c2N)cc1 18.5%, COC(=O)c1ccc(OC(=O)c2ccco2)cc1 -5%, CCOC(=O)COc1ccc(S(=O)(=O)NCC2CCCO2)cc1 (configuration not stated) -1.8%, COc1cc2nc(CN(C)Cc3ccc(Cl)cc3)[nH]c(=O)c2cc1OC 5.6%, CCOc1cc(-c2nc(C)c(C(C)=O)n2O)ccc1OCC(=O)Nc1ccc(F)cc1 -3.7%, Cc1nc2sc(C(c3cccs3)N3CCN(c4ccccc4)CC3)c(O)n2n1 (configuration not stated) 4.2%, CCOC(=O)NC(=O)CSc1ccccn1 2.1%, CC1CCc2c(sc(NC(=O)CCCn3cnc([N+](=O)[O-])n3)c2C(N)=O)C1 (configuration not stated) 1.2%, CCN1CCN(C(=O)c2oc(=O)c3ccccc3c2-c2ccc(C)cc2)CC1 -1.6%, CCCCNC(=S)NNC(=O)c1csc(C)c1CC -8.1%, Nc1ccc2nn(-c3ccccc3)nc2c1 35.7%, CS(=O)(=O)N(CC(=O)NC1CC1)c1cccc(F)c1 6.9%, O=C(Cc1ccc(Nc2nc(=S)[nH]c3ccccc23)cc1)NC1CCCCC1 -5.3%, O=C(C1CCC(C(=O)N2CCc3ccccc32)CC1)N1CCc2ccccc21 (configuration not stated) 3.2%, O=C1SC(SC(=Nc2ccccc2)Nc2ccccc2)C(=O)N1c1ccccc1 (configuration not stated) -11.6%, O=C(CCS(=O)(=O)c1ccc(Cl)cc1)OCC(=O)N1CCCCC1 9.3%, COc1ccc(C(=O)OCC(=O)NCCCc2ccccc2)cc1[N+](=O)[O-] 9.8%, CCN(CC)S(=O)(=O)c1ccc(OC)c(NC(=O)c2cc3c(=O)n4ccccc4nc3s2)c1 10%, Cc1nc2cc(NC(=O)N3CCCCC3)ccc2n1C 16.1%, O=C(CCN1CCCCCC1)Nc1ccc(F)c(F)c1 -7.5%, O=C(CCn1c(=O)sc2ccccc21)NCCC1=CCCCC1 3.6%, CN(C)C=Nc1nonc1N -5.6%, COc1cc2c(C(=O)OCCN(C)C)c(CSc3ccccc3)n(C)c2cc1Br 3.3%, O=C(/C=C/c1ccccc1)Oc1ccccc1C(=S)N1CCOCC1 15.6%, Cc1ccc(S(=O)(=O)NCC(=O)N(CC(=O)NC(C)(C)C)Cc2cccs2)cc1 -16%, Cc1ccc2nc(SCC(=O)NC(=O)NCc3ccco3)[nH]c2c1 6.4%, O=C(Nc1ccc2c(c1)OC1(CCCC1)O2)C1CC1 0.2%, Nc1c2c(nc3ccc(Br)cc13)N(c1ccccc1)CC2 17%, O=[N+]([O-])c1cc(/C=N/n2c(-c3ccncc3)n[nH]c2=S)ccc1Cl 2.2%, CCc1nnc(NC(=O)c2ccc(S(=O)(=O)N3CCN(Cc4ccccc4)CC3)cc2)s1 -1.5%, CCOc1ccccc1-n1c(SCC(=O)NC2CCCC2)nnc1-c1ccoc1C 17.9%, O=C(NN1C(=O)C2C3C=CC(C3)C2C1=O)c1ccncc1 (configuration not stated) -0.6%, Cc1ccc(NC(=O)Nc2c(C)n(C)n(-c3ccccc3)c2=O)cc1C -4%, COc1ccccc1N1CCN(Cc2cc(Br)c(O)c3ncccc23)CC1 25.4%, COc1ccccc1NS(=O)(=O)c1cc(NC(=O)C(C)C)ccc1N1CCCCC1 41.2%, Cc1nc(NC(=O)c2ccccc2)sc1-c1csc(Nc2ccc(F)cc2)n1 45%, Cc1cc(NC(=O)CSc2nnc(NC(=O)C3CC(=O)N(c4ccccc4)C3)s2)no1 (configuration not stated) -9.8%, Oc1ccc2ccccc2c1/C=N/c1nc2c(s1)CCCC2 45.8%, Cc1nn(C(C)CC(=O)O)c(C)c1Br (configuration not stated) -0.1%, CCN(CC)S(=O)(=O)c1ccc(NC(=O)c2cc(-c3cccs3)nc3ccccc23)cc1 -4.8%

inhibition, active:
COc1ccc(C(c2sc3nc(C)nn3c2O)N2CCc3ccccc3C2)cc1 (configuration not stated) 72.5%, Nc1ccc(-n2cnc3cc([N+](=O)[O-])ccc32)cc1 53.9%, Cc1ccc(S(=O)(=O)NCc2ccc(/C=C(/C#N)C(=O)NCc3ccccc3)o2)cc1 58.4%, O=C(CCc1ccccc1)Nc1cc(NC(=O)CCc2ccccc2)cc(C(=O)O)c1 63.6%, Cc1nnsc1SC(C)C(=O)O (configuration not stated) 64.6%, CC1CCCN(CCC(=O)c2ccc(Br)cc2)C1 (configuration not stated) 60.1%, C=CCn1c(SCC(=O)N2N=C(c3ccco3)CC2c2ccco2)nnc1-c1ccncc1 (configuration not stated) 57.4%, O=[N+]([O-])c1ccc(Sc2n[nH]c(-c3ccncc3)n2)nc1 60.8%, Cc1sc(NC(=S)NC(=O)c2ccco2)c(C(N)=O)c1C 50.4%, COc1cc(N=c2ssnc2Cl)c(OC)cc1Cl 98.9%, Cc1ccc(C(CC(=O)c2ccco2)SCCO)cc1 (configuration not stated) 88.3%, CC1CCCN(C(=S)SCC(=O)c2cc(Br)cc(Br)c2O)C1 (configuration not stated) 66.4%, Cc1ccccc1-c1cc(C(=O)Nc2sc(C(=O)OC(C)C)c(C)c2C#N)c2ccccc2n1 61.2%, CN(CCO)c1nc(N)c2c(N)nc3c(c2c1C#N)CC(=O)N3C1CCCC1 64%, CCOc1cc(CNc2ccc(N3CCCC3)cc2)cc(Cl)c1OC 83%, O=C(NC1CCCCCC1)C(=S)N1CCOCC1 61.8%
